The panel holds about 83,000 compounds, 20% with a hit somewhere; the sample as a whole holds those more often.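 Results are percent growth after 48 hours of single-concentration exposure. 100 means growth as in untreated cells, lower positive values show inhibition; negative values down to -100 show cell death.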 Unmarked numbers belong to inactive results. The source made the active and inactive calls.
These compounds were tested on PC-3 prostate (assay: NCI-60 one-dose screen, 48 h (100 = growth as untreated, 0 = no growth, -100 = all killed)). Details: 10 µM unless noted.
Procedure: Growth inhibition of the PC-3 human tumor cell line is measured as a screen for anti-cancer activity. Cells are grown in 96 well plates and exposed to the test compound for 48 hours. Compounds are tested at a single concentration, which is 10^-5 M for most compounds. The reported endpoint is percent growth (GI% or GIPRCNT), where numbers from 0 - 100% represent growth inhibition, and numbers from -100% - 0 represent cell death. For example, a value of 40 represents 60% growth inhibition. A value of 0 means no net growth occurred over the course of the experiment. A value of -40 indicates 40% of cells at the beginning of the experiment died by the end of the experiment. A value of -100 means all cells are dead at the end of the experiment.
NCI-60 Human Tumor Cell Lines Screen was performed using the standard one-dose NCI protocol, which is described in more detail at https://dtp.cancer.gov/discovery_development/nci-60/default.htm.
Compounds with GIPRCNT values below 10 were considered active. Activity score was based on GIPRCNT using the following formula: […]
Score is 0 for GIPRCNT values of 100 or above, 50 for GIPRCNT values of 0, and 100 for GIPRCNT values of -100.

| SMILES | growth |
| --- | --- |
| CC(=O)OC[C@]12CC[C@@H]([C@@H](C)c3nnc(-c4ccncc4)o3)[C@@H]1[C@H]1CC[C@@H]3[C@@]4(C)CC[C@H](OC(C)=O)C(C)(C)[C@@H]4CC[C@@]3(C)[C@]1(C)CC2 | 33.5% |
| CN(Cc1ccccc1)c1nc(Cl)c(C2CC(c3ccccc3)=NN2c2ccccc2)s1 (stereo not given) | 83.2% |
| CN1CCN(c2ccc(NC(=O)c3cncnc3Nc3ccc(OCc4cccc(F)c4)c(Cl)c3)cc2)CC1 | 68.1% |
| Cc1ccc2c(=O)cc(C(=O)Nc3sc4c(c3C(=O)NCc3cccnc3)CCCC4)oc2c1C | 99.2% |
| CCOC(=O)C(=CNc1cnc(Nc2ccc(N3CCOCC3)cc2)nc1Oc1ccc(OC)cc1)C(=O)OCC | 67.7% |
| COc1cc(OC)c(C(=O)C(CN(C)C)CN(C)C)cc1OC | 94.5% |
| COc1cc(/C=C/C(=O)/C=C(O)/C=C/c2ccc(OC(=O)C34CC5CC(CC(C5)C3)C4)c(OC)c2)ccc1OC(=O)C12CC3CC(CC(C3)C1)C2 | 101% |
| S=c1nc2oc(-c3ccccc3)c(-c3ccccc3)c2c(/N=C\c2ccco2)[nH]1 | 85.8% |
| CCCCNc1cc(-c2cn[nH]c2-c2cc(C)cc(OC)c2)nc(-c2cccnc2)n1 | 80.9% |
| CC1C(/C=N/NC(N)=S)C(C#N)(C#N)C1(C#N)C#N (stereo not given) | 92.9% |
| CSC(SC)=C(C#N)c1nc2ccccc2s1 | 30% |
| C/C(=N\O)[C@@H]1CC[C@]2(CO)CC[C@]3(C)[C@H](CC[C@@H]4[C@@]5(C)CCCNC(C)(C)[C@@H]5CC[C@]43C)[C@@H]12 | 60.6% |
| Cc1ccc(C)c2c(C)c(C(=O)Nc3cccc(-n4cccn4)c3)oc12 | 38.8% [50 µM] |
| COc1ccc(C#Cc2ccc(=O)oc2-c2cc(OC)c(OC)c(OC)c2)cc1O | 40.6% |
| Cc1ccc(/C=C/C(=O)Nc2ncc(Cc3ccc(F)cc3)s2)o1 | 38.4% |
| COc1ccc(C(=O)Cn2c(C(=O)c3ccc(OC)cc3)nc3ccccc32)cc1 | 34.2% |
| O=c1c2ccccc2c(=O)c2c1sc1c(=O)c3ccc(O)cc3c(=O)c12 | -12.7% (active) |
| N#Cc1nc(-c2ccccc2)oc1S(=O)(=O)N1CCN(c2ccc(F)cc2)CC1 | 67.5% |
| N#CC1CCc2c(c(-c3ccc4nc(N)sc4c3)nc3ccc4[nH]ncc4c23)C1 (stereo not given) | 21.8% |
| CC(=O)Oc1ccc(OC(C)=O)c2ccccc12 | 54.8% |

| SMILES | growth |
| --- | --- |
| FC(F)(F)Oc1cccc(-c2cnc3ccc(-c4ccncc4)nn23)c1 | 15.5% |
| CCN1C(=O)N(CC)C2Nn3c(s/c(=C\c4ccccc4Br)c3=O)=NC21 (stereo not given) | 32.1% |
| CC/C=C\CCC/C=C1/C(=O)C=C[C@@H]1C/C=C\CCCC(=O)OC | 32.8% |
| COc1ccc(/C(C)=C(/c2ccc(OCCCN(C)C)cc2)c2ccc(OC(=O)c3ccccc3)cc2)cc1 | 73.4% |
| CCOC(=O)c1[nH]c2c(c1C)-c1[nH]c(=O)c(S(=O)(=O)c3ccccc3)cc1SC2 | -29.5% [100 µM] (active) |
| O=S1(=O)C=C(c2ccccc2)C(c2ccccc2)=C1 | 39.6% |
| COc1cc2c(c(OC)c1OC)C(=O)CC(c1cccc(NC(=O)c3ccc(C#N)cc3)c1)O2 (stereo not given) | 53% |
| Clc1ccccc1-c1cnn2cc(-c3ccccc3)cnc12 | 86.4% |
| CN1CCN(C(=S)SCCCCOc2cc(=O)oc3ccccc23)CC1 | 72.7% |
| C=CCN1C(=O)c2cccc3c(N4CCOCC4)ccc(c23)C1=O | -21.3% (active) |
| CC1=C(C(=O)Nc2nc(-c3ccc(Cl)cc3)cs2)[C@H](c2ccc(O)cc2)NC(=O)N1 | 84.4% |
| N#C/C(=C\C=C\c1ccc(-c2cc(Cl)ccc2Cl)o1)c1nc2ccccc2s1 | 93.2% |
| C/C(=N\O)c1ccc(NC(=O)CSc2nnc(-c3cc(-c4ccc(S(C)(=O)=O)cc4)nc4ccccc34)n2-c2ccccc2)cc1 | 68.5% |
| CCOC(=O)C1=C(C)C(Cl)=N/C1=C\c1[nH]c(Cl)c(C)c1C(=O)OCC | 76.3% |
| Cn1cc(-c2ccc(-c3cn(C)c4ccc(Cl)cc34)[nH]2)c2cc(Cl)ccc21 | -56.5% (active) |
| Cc1nnc(-c2ccc3c(c2)nc(/C=C/c2ccccc2)n3C2CCCCC2)o1 | 63.5% |
| Clc1ccc(-c2cc(-c3ccccc3)nc(NCCNc3ccnc4cc(Cl)ccc34)n2)cc1 | 16.3% |
| O=C1c2ccccc2C(=O)c2c1cc1c(c2[N+](=O)[O-])OCO1 | -3.71% (active) |
| NC1(CO)COC(c2ccccc2)OC1 (stereo not given) | 99% |
| CCOC(=O)C#Cc1c(C(=O)OCC)nnn1Cc1ccc(C(F)(F)F)cc1 | 64.5% |
